We go through twelve compounds from PMC5540273 (PLoS ONE, 2017).
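Further: KINOMEscan kinase panel screen.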

In the test the test system is NEK11. The settings on record: concentration: 1 μM, replicates: in singlicate; n = 1.
For `CN1CCN(Cc2ccc(NC(=O)Nc3ccc(N(C)c4ccnc(Nc5ccc(CS(C)(=O)=O)cc5)n4)cc3)cc2)CC1.Cl` [GW827654], the “%Inh” value worked out at 19%.

Regarding `COc1cccc(-c2nc(-c3ccccc3)[nH]c2-c2ccncc2)c1` [SB-610250], the “%Inh” value is 26%.

As for `CN(C)CCNS(=O)(=O)c1ccc(-c2ccnc3[nH]ccc23)cc1` [GSK977620], the “%Inh” value is 0%.

`N#CC1(c2cccc(C(=O)Nc3cccc(Oc4ccc5nc(NC(=O)C6CC6)sc5n4)c3)c2)CC1`: the “%Inh” value is given as 0%.

As to `CCNC(=O)/C=C/c1n[nH]c2cc(Sc3ccccc3C(=O)NC)ccc12`, the “%Inh” value came out at 0%.

For the compound `CCn1cnc2c(NCc3ccccc3)ncnc21` [SKF-96418], the “%Inh” value came to 0%.

In the case of `CN(c1ccc2c(c1)nc(NCc1ccccc1)n2C)c1ccnc(Nc2ccc(CS(C)(=O)=O)cc2)n1.Cl` [GW811603], the “%Inh” value was determined as 0%.

Take `Cl.O=C(Nc1ccc(Oc2ccc3[nH]c(NC(=O)c4ccco4)nc3c2)cc1)Nc1cc(C(F)(F)F)ccc1F` [GW683134]: the “%Inh” value worked out at 0%.

As for `Nc1ncc(-c2cn[nH]c2)c2scc(-c3ccc4c(c3)CCN4C(=O)Cc3ccccc3)c12` [GSK2593067], the “%Inh” value was found to be 87%.

In the case of `Cc1ccc(NC(=O)c2ccc(Cl)c(Cl)c2)cc1-c1ccc(C(=O)Nc2ccncc2)cc1` [GSK1398460], the “%Inh” value is listed as 0%.

`COC(=O)Nc1nc2ccc(Oc3ccc(NC(=O)Nc4cc(C(F)(F)F)ccc4F)cc3)cc2[nH]1.Cl` [GW654607]: the “%Inh” value came out at 0%.

Turning to `COc1ccc(C)c(Nc2ccnc(Nc3ccc(-c4cnc[nH]4)cc3)n2)c1.Cl` [GW784041], the “%Inh” value is listed as 0%.
